Screening data as filed in PubChem BioAssay.
EBV LMP1 NFkB: Epstein-Barr LMP1 NF-kappaB reporter inhibition; LMP1-induced NF-kappaB luciferase reporter cells, luminescence; inhibition, % at 12.5 µM; hit rate 0.69% among 350,000; AID 504558; in the data active = inhibition above about 41%; inconclusive = no clear call, values can overlap the other calls;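 note: 0% = neutral control wells and 100% = reference inhibitor control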
PGC1a acetyl inh: modulators of PGC1a acetylation | U2OS PGC1a acetylation, AlphaScreen anti-acetyl-lysine; with virally co-expressed GCN5 acetyltransferase | inhibition, % at 15.6 µM | hit rate 0.17% among 350,000 | AID 651687;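 active = every replicate shows inhibition of at least 40%; inconclusive = mean inhibition at least 40% but some replicate below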;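 note: 0% = neutral control wells and 100% = positive control wells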
MITF TRPM1 inh: reduces MITF-dependent TRPM1 promoter luciferase signal | inhibition, % at 12.5 µM | hit rate 0.83% among 330,000 | AID 488899 | SK-MEL-5 TRPM1 promoter luciferase, 24 h;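 active = mean inhibition across replicates of 60% or more, whatever share of single replicates reaches that level; inconclusive = some that reach 60%, reason not given; inactive = mean inhibition across replicates below 60%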
LGR2 inh: blocks bursicon-induced cAMP signaling via Drosophila LGR2 | hit rate 0.35% among 380,000 | AID 720647 | inhibition, % at 9.99 µM | HEK293 LGR2, CRE-luciferase, bursicon-stimulated, 4 h;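 active = drop in luminescence signal, shown as inhibition above about 50% in the replicate tests, limit read from the data, passing the limit was not always enough; inconclusive = probably only some replicates passing the limit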;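 note: agonist challenge used bursicon conditioned medium at about half maximal strength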
EWS-Fli inh: EWS/Fli transcriptional activity inhibition | inhibition, % at 12.6 µM | hit rate 0.67% among 350,000 | A673 NR0B1-luciferase reporter, viability-normalised;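 active = mean inhibition of at least 50% after viability correction, with every replicate also passing that limit; inconclusive = mean reaches 50% but only one of two replicates passes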;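 note: firefly luciferase signal divided by Alamar Blue viability fluorescence both relative to DMSO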
PAX8 inh HTS: inhibitors of PAX8 transcriptional activity in RMG-I cells | RMG-I TPO-luciferase reporter, SteadyGlo, 24 h | inhibition, % at 12.6 µM | hit rate 1.2% among 360,000 | AID 652154;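 active = mean replicate inhibition at least 60% with every replicate also reaching 60%; inconclusive = only one of the two criteria is met; inactive = mean below 60% and not all replicates reaching 60%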;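 note: luciferase light reporting Pax8 driven TPO promoter activity; plate controls were median of neutral control wells for no effect and mitoxantrone controls for full effect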
* hit, by the source's call. Most compounds without a hit are left out; they make up all but 2.2% or so of the library.

`COc1cc2c3nnc(-c4ccc(F)cc4)c-3cn(Cc3ccc(F)cc3)c2cc1OC` gave EBV LMP1 NFkB -4, PGC1a acetyl inh -7, MITF TRPM1 inh 73*, LGR2 inh -22, EWS-Fli inh 35 and PAX8 inh HTS 26.
For O=S(=O)(Cc1ccccc1)N1CCCCN2[C@H](CO)[C@H](c3ccc(-c4cncnc4)cc3)[C@H]2C1 the results were PGC1a acetyl inh 0, LGR2 inh -10, EWS-Fli inh -1 and PAX8 inh HTS 2.
`S=C(Nc1ccccc1)Nc1ccc(OCc2ccc(Cl)cc2Cl)cc1` gave EBV LMP1 NFkB 77* and MITF TRPM1 inh 82*.
`COc1ccccc1NS(=O)(=O)c1cc(NC(=O)c2ccc(Cl)nc2)ccc1Cl` gave EBV LMP1 NFkB 33, PGC1a acetyl inh -3, MITF TRPM1 inh 64*, LGR2 inh 38 and PAX8 inh HTS 44.
`Cc1noc(C)c1S(=O)(=O)Nc1ccc2c(c1)C(=O)N([C@@H](C)CO)C[C@@H](C)[C@H](CN(C)Cc1ccc(C(=O)O)cc1)OCCCC[C@H](C)O2` gave PGC1a acetyl inh -7, LGR2 inh -5, EWS-Fli inh -5 and PAX8 inh HTS -7.
For CC1CCC(C(C)C)C(OC(=O)Cn2c(-c3ccccc3)[n+](C)c3ccccc32)C1 (configuration not stated) the results were EBV LMP1 NFkB -21, PGC1a acetyl inh 1, MITF TRPM1 inh 87*, LGR2 inh 59*, EWS-Fli inh 14 and PAX8 inh HTS 81*.
CC(=O)c1c(C)[nH]c(C(=O)Nc2ccc(C)cn2)c1C was read as EBV LMP1 NFkB 58*, PGC1a acetyl inh -7, MITF TRPM1 inh 45 and PAX8 inh HTS inconclusive.
`Cc1ccc(S(=O)(=O)Nc2ccc3c(c2)CC(=O)N([C@H](C)CO)C[C@H](C)[C@@H](CN(C)Cc2ccc(Cl)c(Cl)c2)O3)cc1` gave PGC1a acetyl inh -6, LGR2 inh 14, EWS-Fli inh 10 and PAX8 inh HTS 82*.
`COc1ccc(-n2c(C)cc(C(=O)CN3C(=O)c4ccccc4C3=O)c2C)cc1` gave EBV LMP1 NFkB -5, MITF TRPM1 inh -18, LGR2 inh -21 and PAX8 inh HTS -52.
Screening COc1ccc2c(c1)c1ccc3c(c1n2C)C(=O)C=CC3=O returned EBV LMP1 NFkB -92, PGC1a acetyl inh 0, MITF TRPM1 inh 92*, LGR2 inh -2, EWS-Fli inh 60* and PAX8 inh HTS 11.
Screening NC1=NC(=O)NC1(c1ccccc1)c1ccccc1 returned EBV LMP1 NFkB 48*, MITF TRPM1 inh 8, LGR2 inh -13, EWS-Fli inh -4 and PAX8 inh HTS 12.
O=C(C[C@H]1C=C[C@@H](NC(=O)c2ccc3c(c2)OCO3)[C@@H](CO)O1)NC1Cc2ccccc2C1 was read as LGR2 inh -7.
`O=C(CNS(=O)(=O)c1ccc(Br)cc1Cl)OCC(=O)c1ccc[nH]1` gave EBV LMP1 NFkB -3, PGC1a acetyl inh 3, MITF TRPM1 inh 4, LGR2 inh 15, EWS-Fli inh 1 and PAX8 inh HTS -15.
Screening COc1cc(C(=O)Oc2c(OC)cc(C(=S)N3CCOCC3)cc2OC)cc(OC)c1OC returned EBV LMP1 NFkB 5, PGC1a acetyl inh 8, MITF TRPM1 inh 19, LGR2 inh 2, EWS-Fli inh 12 and PAX8 inh HTS 3.
`C[C@H]1CN([C@@H](C)CO)C(=O)Cc2cc(NC(=O)Nc3cccc4ccccc34)ccc2O[C@H]1CN(C)C(=O)Nc1cccc2ccccc12` gave PGC1a acetyl inh 9, LGR2 inh 5, EWS-Fli inh 10 and PAX8 inh HTS 29.
Screening O=C(C[C@@H]1CC[C@H]2[C@@H](COC[C@H](O)CN2S(=O)(=O)c2cccc(Cl)c2)O1)Nc1ccc(-c2ccccc2)cc1 returned PGC1a acetyl inh -3, LGR2 inh -4, EWS-Fli inh 4 and PAX8 inh HTS 67*.
O=[N+]([O-])c1ccc(S(=O)(=O)c2ccccc2)nc1 was read as EBV LMP1 NFkB 53*, MITF TRPM1 inh 94*, LGR2 inh 52*, EWS-Fli inh 58* and PAX8 inh HTS 109*.
Screening Cc1ccc(C(=O)N/C(=C\c2ccc(-c3cccc([N+](=O)[O-])c3)o2)C(=O)NCCCN(C)C)cc1 returned EBV LMP1 NFkB 36, PGC1a acetyl inh 4, MITF TRPM1 inh 13, EWS-Fli inh 5 and PAX8 inh HTS -5.
For COc1cccc(/C=N/Nc2ncnc(Cl)c2N)c1O the results were EBV LMP1 NFkB 65*, MITF TRPM1 inh 46 and EWS-Fli inh 5.
Screening Cc1[nH]c2ccccc2c1C(=O)/C=C/c1ccccc1 returned EBV LMP1 NFkB -50, PGC1a acetyl inh 71* and MITF TRPM1 inh -19.
Cc1cc(C=C2C(=O)c3ccccc3C2=O)c(C)n1-c1cccc(C(=O)O)c1 was read as EBV LMP1 NFkB 0, PGC1a acetyl inh 6, MITF TRPM1 inh -4, LGR2 inh 22, EWS-Fli inh -20 and PAX8 inh HTS 1.
C[C@H](CO)N1C[C@H](C)[C@@H](CN(C)Cc2ccc(Cl)c(Cl)c2)OCCCC[C@H](C)Oc2ccc(NC(=O)Nc3ccccc3)cc2C1=O was read as PGC1a acetyl inh 0, LGR2 inh -19, EWS-Fli inh 9 and PAX8 inh HTS 87*.
C[C@@H]1CCCCO[C@@H](CN(C)Cc2ccc(C(F)(F)F)cc2)[C@@H](C)CN([C@@H](C)CO)C(=O)c2cc(NC(=O)Nc3ccccc3)ccc2O1 was read as PGC1a acetyl inh 4, LGR2 inh 4, EWS-Fli inh 1 and PAX8 inh HTS 58.
For COC(=O)c1ccsc1NC(=O)CCS(=O)(=O)c1ccc(Cl)cc1 the results were EBV LMP1 NFkB 2, PGC1a acetyl inh -2, MITF TRPM1 inh 3, LGR2 inh 5, EWS-Fli inh -10 and PAX8 inh HTS 83*.
COC(=O)Cc1[nH]n(-c2ccccc2)c(=O)c1C(C)=Nc1ccccc1 was read as EBV LMP1 NFkB -17, PGC1a acetyl inh 12, MITF TRPM1 inh -15, LGR2 inh 8, EWS-Fli inh -20 and PAX8 inh HTS 5.
For COc1ccc(CN(C(=O)/C=C/C(=O)c2ccc(OC)cc2O)C(C(=O)NC2CCCCC2)c2ccncc2)cc1 (configuration not stated) the results were EBV LMP1 NFkB -2, PGC1a acetyl inh 5, MITF TRPM1 inh 15, LGR2 inh 13, EWS-Fli inh 17 and PAX8 inh HTS -9.
Screening COCC(=O)Nc1ccc2c(c1)[C@@H]1C[C@H](CC(=O)N(C)C)O[C@H](CO)[C@@H]1O2 returned PGC1a acetyl inh 2, LGR2 inh 7, EWS-Fli inh -1 and PAX8 inh HTS -7.
COc1cccc(CNC(=O)C[C@H]2CC[C@H](NC(=O)C3CC3)[C@H](CO)O2)c1 was read as PGC1a acetyl inh -7, LGR2 inh 0, EWS-Fli inh -2 and PAX8 inh HTS -2.
COCc1cn(CC[C@@H]2CC[C@H](NC(=O)Cc3cccnc3)[C@@H](CO)O2)nn1 was read as PGC1a acetyl inh -3, LGR2 inh 25, EWS-Fli inh -1 and PAX8 inh HTS -1.
For CC(C)Nc1nnc(SCC(=O)c2c(N)n(Cc3ccccc3)c(=O)n(C)c2=O)s1 the results were EBV LMP1 NFkB 64*, PGC1a acetyl inh 2 and MITF TRPM1 inh -4.
